Where “and” joins values, the source holds several entries; their conditions need not be identical. Equal values may be shown once. Records with an inconclusive call do not appear. Calls of active or inactive are those of the source. Unless noted, calls follow the shape of the dose curve; as a rule, active = well fitted curve in the direction sought with a large enough effect; inconclusive = small, poorly fitted or top-dose-only effect, or another doubt; inactive = no such curve, though single readings can be large; an effect the other way counts as inactive or inconclusive.
How the values were obtained:
[1] = qHTS assay for small molecule agonists of the antioxidant response element (ARE) signaling pathway (AID 651741; active = well fitted activation curve with a large enough effect in the signal ratio; the % refers to the signal ratio; also: potency is read from the fitted curve at half-maximal effect; as to activation: % of control where 0% means no effect)
Outline: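 Seeding 2,000 ARE-bla HepG2 cells per well preceded a 5 h incubation at 37 C/5% CO2 and a 16 h compound exposure at 37 C. Beta-lactamase reporter activity was then quantified by fluorescence after 2 h with LiveBLAzer B/G FRET substrate.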

[2] = qHTS assay for small molecule activators of the p53 signaling pathway (AID 651743; active = well fitted activation curve with a large enough effect in the signal ratio, not every such curve was filed as active; the % refers to the signal ratio; also: series mostly up to about 92 µM; % of control where 0% means no effect); conditions: HCT-116 p53RE-bla, beta-lactamase FRET ratio, 16 h; activation: active compounds read high
Outline: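 Screen for p53 pathway agonists uses stably transfected p53RE-bla HCT-116 cells, 4,000 per well, treated 16 h at 37 C with compounds in DMSO.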

[3] = molecular target: Peroxisome proliferator-activated receptor alpha (Homo sapiens) (UniProt Q07869); test: qHTS assay for small molecule agonists of the peroxisome proliferator-activated receptor alpha (PPARalpha) signaling pathway (AID 651778); conditions: PathHunter PPARalpha complementation, chemiluminescence, 6 h; active compounds read high; also: % of control where 0% means no effect
Chain of Peroxisome proliferator-activated receptor alpha (Homo sapiens) (Q07869 whole entry, looked up): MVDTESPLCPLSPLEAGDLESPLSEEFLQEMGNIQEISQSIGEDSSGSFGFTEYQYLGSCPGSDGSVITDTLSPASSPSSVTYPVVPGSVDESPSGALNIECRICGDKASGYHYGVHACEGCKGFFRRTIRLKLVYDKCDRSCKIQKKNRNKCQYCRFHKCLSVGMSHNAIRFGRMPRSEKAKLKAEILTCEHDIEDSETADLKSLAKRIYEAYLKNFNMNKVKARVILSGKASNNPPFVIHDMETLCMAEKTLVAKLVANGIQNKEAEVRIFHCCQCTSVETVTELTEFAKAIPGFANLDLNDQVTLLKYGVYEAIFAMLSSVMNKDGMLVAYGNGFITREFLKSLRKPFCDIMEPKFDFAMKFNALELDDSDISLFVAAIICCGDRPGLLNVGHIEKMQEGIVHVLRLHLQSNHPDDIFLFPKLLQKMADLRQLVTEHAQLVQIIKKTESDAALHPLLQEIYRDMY
Outline: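 Chemiluminescence from complemented enzyme reported PPARalpha activation in cells after 6 hr of compound treatment at 37 C. The detection reagent was incubated for 60 min at room temperature, and compounds were scored as agonists.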

[4] = qHTS assay for small molecule agonists of the antioxidant response element (ARE) signaling pathway measured by Nrf2-dependant transcriptional activity (AID 720636; active = well fitted curve in the direction sought with a large enough effect in the repeat runs; an effect the other way counts as inactive or inconclusive; also: potency is read from the fitted curve at half-maximal effect;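 as to activation: HepG2 cells with an ARE-driven luciferase reporter; % of control where 0% means no effect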)
Outline: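 First, ARE-luc HepG2 cells attached for 6 hr at 37 C in 1% dialyzed FBS medium. Next, compound or DMSO was added and incubated 16 hr. Finally, ONE-Glo reagent was added and luminescence measured after 30 min.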

[5] = qHTS assay for small molecule agonists of the antioxidant response element (ARE) signaling pathway measured by Nrf2-dependant transcriptional activity - cell viability counter screen (AID 720653; active = well fitted curve in the direction sought with a large enough effect in the repeat runs; an effect the other way counts as inactive or inconclusive; also: % is scaled to controls: 0 for no effect and ±100 for the full control effect); conditions: ARE-bla HepG2 viability, CellTiter-Glo ATP luminescence, 16 h; active compounds read low
Outline: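 Cytotoxicity counter screen: intracellular ATP quantified by CellTiter-Glo luminescence in the same ARE-bla HepG2 plates, after 16 h compound exposure and a 2 h beta-lactamase substrate step.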

[6] = qHTS assay for small molecule disruptors of the mitochondrial membrane potential - 1 hr assay (AID 651754; calls by dose curve; also: % is scaled to controls: 0 for no effect and ±100 for the full control effect; nearly all actives have a fitted effect of over 35% in size)
Outline: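 HepG2 cells, attached overnight at 37C, were exposed to compound or DMSO vehicle for 1 hr at 37C, 5% CO2, then stained with Mito-MPS dye for 30 min. Red aggregate versus green monomer fluorescence reports membrane potential.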

[7] = qHTS assay for small molecule disruptors of the mitochondrial membrane potential - 5 hr assay (AID 651755; calls by dose curve; also: % is scaled to controls: 0 for no effect and ±100 for the full control effect; nearly all actives have a fitted effect of over 40% in size)
Outline: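 HepG2, 2,000 cells/well, overnight attach; cpd or DMSO 5 hr, 37C/5% CO2; Mito-MPS 30 min 37C; fluor 490/535 + 540/590 nm.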

[8] = molecular target: Tumor necrosis factor (Homo sapiens) (UniProt P01375); test: qHTS assay to identify small molecules that stimulate Tumor Necrosis Factor-alpha (TNF-alpha) secretion (AID 651757; active = well fitted curve in the direction sought with a large enough effect in the signal ratio; the % refers to the signal ratio; also: 0% is about no effect)
Chain of Tumor necrosis factor (Homo sapiens) (P01375 whole entry, looked up): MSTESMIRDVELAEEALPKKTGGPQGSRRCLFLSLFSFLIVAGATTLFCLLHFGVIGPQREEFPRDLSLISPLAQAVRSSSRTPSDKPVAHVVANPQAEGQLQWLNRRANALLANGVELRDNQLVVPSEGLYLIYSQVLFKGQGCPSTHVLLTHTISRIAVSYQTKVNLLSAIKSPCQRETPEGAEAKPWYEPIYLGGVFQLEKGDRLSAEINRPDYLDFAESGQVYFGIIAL
Outline: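 THP-1 cells were exposed to compounds for 17 hrs at 37 C, after which secreted TNF-alpha was measured by homogeneous HTRF (TR-FRET) using cryptate- and XL665-labeled anti-TNF-alpha antibodies, read after 3 hr at room temperature.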

[9] = qHTS assay for environmental chemicals that activate the Aryl hydrocarbon Receptor (AhR) signaling pathway (AID 651777); conditions: 1A2-DRE human hepatoma cells, luciferase, 24 h; activation: active compounds read high; also: % of control where 0% means no effect; nearly all actives have a fitted effect of over 15% in size
Outline: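 AhR activation is scored as a rise in luciferase from a stable DRE–CYP1A2 promoter construct in human hepatoma cells. Treatment lasts 24 hr at 37 C; detection uses One-Glo after 30 min at room temperature.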

[10] = molecular target: Nuclear receptor ROR-gamma (Homo sapiens) (UniProt P51449); test: qHTS assay for small molecule antagonists of the retinoid-related orphan receptor gamma (ROR-gamma) signaling pathway (AID 651802); also: series mostly up to about 92 µM; % is scaled to controls: 0 for no effect and ±100 for the full control effect; nearly all actives have a fitted effect of over 60% in size
Chain of Nuclear receptor ROR-gamma (Homo sapiens) (P51449 whole entry, looked up): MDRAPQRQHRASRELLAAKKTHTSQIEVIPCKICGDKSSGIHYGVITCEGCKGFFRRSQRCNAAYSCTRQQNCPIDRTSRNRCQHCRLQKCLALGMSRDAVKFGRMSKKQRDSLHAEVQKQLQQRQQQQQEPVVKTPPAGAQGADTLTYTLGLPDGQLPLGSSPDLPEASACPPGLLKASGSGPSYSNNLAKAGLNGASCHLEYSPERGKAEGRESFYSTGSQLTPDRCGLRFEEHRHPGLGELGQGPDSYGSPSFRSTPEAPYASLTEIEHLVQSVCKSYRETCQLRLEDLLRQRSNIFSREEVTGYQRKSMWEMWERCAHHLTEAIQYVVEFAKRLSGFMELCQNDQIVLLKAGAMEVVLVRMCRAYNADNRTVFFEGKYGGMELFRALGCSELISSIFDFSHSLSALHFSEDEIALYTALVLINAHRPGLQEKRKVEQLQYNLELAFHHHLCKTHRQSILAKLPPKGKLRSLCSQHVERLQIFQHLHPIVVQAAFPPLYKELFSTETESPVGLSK
Outline: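 CHO cells carrying TET-inducible ROR-gamma and an ROR response element–luciferase reporter were exposed to compound, then induced with doxycycline. After 16hr at 37C, luminescence was read; lower signal indicates antagonism.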

[11] = qHTS assay for small molecule antagonists of the retinoid-related orphan receptor gamma (ROR-gamma) signaling pathway - cell viability counter screen (AID 720652; active = well fitted curve in the direction sought with a large enough effect in the repeat runs; an effect the other way counts as inactive or inconclusive;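 also: series mostly up to about 92 µM; compound exposure lasted 16 hr before ATP read; % is scaled to controls: 0 for no effect and ±100 for the full control effect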)
Outline: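 Counter screen in CHO cells carrying TET-inducible ROR-gamma and an ROR response element-luciferase reporter; cells plated 5 hr, compound pinned, doxycycline added, then 16 hr at 37 C. Viability read as intracellular ATP by CellTiter-Glo luminescence.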

[12] = molecular target: Tyrosine-protein kinase Yes (Homo sapiens) (UniProt P07947); test: qHTS for small molecule inhibitors of Yes1 kinase: Primary Screen (AID 686947);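 also: plate controls were DMSO with enzyme for no effect and no-enzyme DMSO wells for full effect; nearly all actives have a fitted effect of over 60% in size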
Chain of Tyrosine-protein kinase Yes (Homo sapiens) (P07947 whole entry, looked up): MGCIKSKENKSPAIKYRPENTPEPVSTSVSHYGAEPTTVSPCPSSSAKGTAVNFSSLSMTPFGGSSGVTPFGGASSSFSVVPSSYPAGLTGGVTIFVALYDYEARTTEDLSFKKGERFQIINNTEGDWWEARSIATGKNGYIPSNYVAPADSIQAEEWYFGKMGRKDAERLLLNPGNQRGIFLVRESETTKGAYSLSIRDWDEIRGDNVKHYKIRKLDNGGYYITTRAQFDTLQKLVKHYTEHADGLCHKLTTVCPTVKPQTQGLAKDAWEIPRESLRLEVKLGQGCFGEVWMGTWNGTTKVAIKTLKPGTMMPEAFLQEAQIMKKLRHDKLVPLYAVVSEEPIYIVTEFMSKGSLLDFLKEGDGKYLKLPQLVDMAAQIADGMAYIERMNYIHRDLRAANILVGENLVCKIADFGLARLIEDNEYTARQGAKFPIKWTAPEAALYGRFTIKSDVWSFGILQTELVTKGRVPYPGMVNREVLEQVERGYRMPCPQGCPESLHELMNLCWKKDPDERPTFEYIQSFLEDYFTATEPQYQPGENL
Outline: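 ADP-Glo luminescence readout; final 4 nM Yes1, 0.1 mM ATP, 0.3 mg/mL poly(E4Y), Tris pH 7.5, MgCl2, DTT, Brij-35. 20 min compound preincubation, 60 min reaction at RT. Normalized to DMSO wells with and without enzyme.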

[13] = qHTS for small molecule inhibitors of Yes1 kinase: Counter Assay (AID 686950);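 also: no kinase present so only ADP-Glo detection of a fixed ADP amount is tested; luminescence from ADP-Glo reporting ADP in a fixed ATP and ADP mixture; series mostly up to about 77 µM; 0% = DMSO wells with ATP plus ADP and -100% = ATP-only wells without ADP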
Outline: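 Luminescence read-out from ADP-Glo quantifies a fixed ADP amount (0.02 mM ADP with 0.08 mM ATP) after 60 min at room temperature; signal is normalized between DMSO wells with ATP/ADP and with 0.1 mM ATP alone.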

[14] = qHTS assay to identify small molecules that stimulate interleukin-8 (IL-8) secretion (AID 651758; active = well fitted activation curve with a large enough effect in the signal ratio; the % refers to the signal ratio; also: potency is read from the fitted curve at half-maximal effect; as to activation: 0% is about no effect)
Outline: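 Secreted IL-8 measured by TR-FRET sandwich (cryptate and XL665 antibodies) from THP-1 cells exposed to compound overnight (16 hrs, 37 C).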

[15] = qHTS assay for small molecule activators of the nuclear factor-kappa B (NF-kB) signaling pathway (AID 651749; active = well fitted activation curve with a large enough effect in the signal ratio; the % refers to the signal ratio; also: series mostly up to about 77 µM; % of control where 0% means no effect); conditions: NF-kB-bla ME-180 cells, beta-lactamase FRET ratio, 16 h; active compounds read high
Outline: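 Stably transfected ME-180 line; NF-kB response element upstream of beta-lactamase. Treatment: compound or DMSO, 16 hr. Detection: fluorescent FRET substrate.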

OCCOCCOCCO
inactive: Potency [1] | activation [2] 1.43% and -1.5% | max response [3] 0.91% and -3.36% | Potency [4] | max response [5] -9.26% and -13.2%

C[C@H](CCC(=O)O)[C@H]1CC[C@H]2[C@@H]3[C@H](O)C[C@@H]4C[C@H](O)CC[C@]4(C)[C@H]3C[C@H](O)[C@]12C
inactive: Potency [1] | activation [2] -1.29% | Potency [6] | Potency [7] | Potency [8] | activation [9] -1.36% | max response [3] 0.161% | Potency [10] | Potency [4] | outcome [11] | max response [5] 1.94%

CCCCCCCCCCCCCCCCCC(=O)OC[C@@H](O)[C@H]1OC[C@H](O)[C@H]1O
inactive: Potency [1] | activation [2] -1.65% | activation [9] 0.366% | max response [3] 12.5% | Potency [4] | max response [5] -0.0548%

O=P(O)(O)O
inactive: Potency [1] | Potency [6] | Potency [7] | Potency [8] | activation [9] -1.09% | max response [3] -4.49% | Potency [10] | Potency [4] | outcome [11] | max response [5] -2%

CC(C)CCCCCCc1ccc(O)cc1
inactive: activation [2] 2.32% | activation [9] 0.323% | Potency [4] | max response [5] -6.03%

CCCCC(CC)COS(=O)(=O)O (stereo not given)
inactive: activation [9] -1.44% | max response [3] -1.27% | Potency [4] | max response [5] 8.31%

CO[C@H]1C[C@@H]2CC[C@@H](C)[C@@](O)(O2)C(=O)C(=O)N2CCCC[C@H]2C(=O)O[C@H]([C@H](C)C[C@@H]2CC[C@@H](OC(=O)C(C)(CO)CO)[C@H](OC)C2)CC(=O)[C@H](C)/C=C(\C)[C@@H](O)[C@@H](OC)C(=O)[C@H](C)C[C@H](C)/C=C/C=C/C=C/1C
inactive: outcome [12] | outcome [13]

C=CC(C)(O)CC/C=C(\C)CCC=C(C)C (stereo not given)
inactive: activation [2] -1.4% | activation [9] 0.207% | max response [3] -0.214% | Potency [4] | max response [5] 1.82%

OCC(O)CO
inactive: activation [2] -2.04% and 0.703% | Potency [6] | Potency [7] | Potency [8] | activation [9] -0.636% and 0.226% | max response [3] -3.36% and -0.557% | Potency [10] | Potency [4] | outcome [11] | max response [5] -6.54% and -5.61%

C=C1C(CCl)(CCl)C2(Cl)C(Cl)C(Cl)C1(Cl)C2(Cl)Cl (stereo not given)
inactive: activation [9] 1.11% | max response [3] 19%
active: Potency [1] 37.6 µM | Potency [14] 66.8 µM | Potency [4] 66.8 µM

C/C=C/C=C/C(=O)O
inactive: Potency [8] | Potency [14] | activation [9] 0.214% | max response [3] 0.184% | Potency [10] | Potency [4] | outcome [11] | max response [5] -1.45%

CN(CCO)CC(O)Cn1cnc2c1c(=O)n(C)c(=O)n2C (stereo not given) (tested in a mixture with another compound)
inactive: Potency [1] | activation [9] -0.921% | max response [3] -0.0909% | Potency [4] | max response [5] 2.54%

NC(N)=O
inactive: activation [15] 1.05% | Potency [6] | Potency [7] | Potency [8] | max response [3] -1.08% | Potency [10] | Potency [4] | outcome [11] | max response [5] -1.96%

CC1=CC(=O)NS(=O)(=O)O1
inactive: Potency [1] | Potency [6] | Potency [7] | Potency [8] | activation [9] -1.78% and 1.57% | max response [3] -1.04% and -0.299% | Potency [10] | Potency [4] | outcome [11] | max response [5] 6.07% and 6.81%

O.O.O.O.O.O.O.O=S(=O)([O-])[O-].[Co+2]
inactive: Potency [6] | Potency [7] | activation [9] -0.475% | max response [3] -1.84% | Potency [4] | max response [5] -4.91%

OCc1ccccc1
inactive: Potency [6] | Potency [7] | Potency [8] | Potency [14] | activation [9] 0.173% | max response [3] 2.92% | Potency [10] | Potency [4] | outcome [11] | max response [5] -4.76%
